Reference: the supplement of paper PMC8728848
Shown is part of a subset that was picked to be rich in the strongest signals.

Experiments:
Experiment in all cases: glycan array binding signal (z-score within array); higher = stronger binding
Conditions in all cases: glycan notation: IUPAC condensed, linker removed
Fuc(a1-2)[Gal(a1-3)]Gal = biological target: Fuc(a1-2)[Gal(a1-3)]Gal
Procedure, shortened: (§1)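 Negative Z-scores can be read as non-binding. The Z-score is calculated within each array and then averaged across arrays of one protein sequence at different concentrations or buffers and across linkers. Arrays, 3228 in all, were curated from the Consortium for Functional Glycomics database and kept only where the protein sequence was available.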

[1] = biological target: Fuc(a1-2)[Gal(a1-4)]Gal(b1-4)GlcNAc
Procedure, shortened: as §1

[2] = biological target: Fuc(a1-2)[GalNAc(a1-3)]Gal(b1-4)[Fuc(a1-3)]GlcNAc
Procedure, shortened: as §1

[3] = biological target: Fuc(a1-3)[Gal(b1-4)]GlcNAc(b1-4)Gal(b1-4)[Fuc(a1-3)]GlcNAc
Procedure, shortened: as §1

[4] = biological target: Fuc(a1-3)[GalNAc(b1-4)]GlcNAc
Procedure, shortened: as §1

Gal(a1-3)Gal = biological target: Gal(a1-3)Gal
Procedure, shortened: as §1

Gal(a1-3)Gal(b1-4)GlcNAc = biological target: Gal(a1-3)Gal(b1-4)GlcNAc
Procedure, shortened: as §1

[5] = biological target: Gal(a1-3)[Gal(a1-4)]Gal(b1-4)GlcNAc
Procedure, shortened: as §1

Gal(b1-3)Gal = biological target: Gal(b1-3)Gal
Procedure, shortened: as §1

[6] = biological target: Gal(b1-3)GalNAc(b1-4)[Neu5Ac(a2-3)]Gal(b1-4)Glc
Procedure, shortened: as §1

[7] = biological target: Gal(b1-3)GlcNAc(b1-3)Gal(b1-4)Glc
Procedure, shortened: as §1

[8] = biological target: Gal(b1-3)[Neu5Ac(b2-6)]GalNAc
Procedure, shortened: as §1

[9] = biological target: Gal(b1-4)GlcNAc(b1-3)Gal(b1-4)GlcNAc(b1-3)Gal(b1-4)GlcNAc
Procedure, shortened: as §1

[10] = biological target: Gal(b1-4)GlcNAc(b1-6)[Gal(b1-3)]GalNAc
Procedure, shortened: as §1

GalNAc(a1-3)Gal = biological target: GalNAc(a1-3)Gal
Procedure, shortened: as §1

[11] = biological target: GlcNAc(b1-3)Gal(b1-4)GlcNAc
Procedure, shortened: as §1

Man(a1-3)[Man(a1-6)]Man = biological target: Man(a1-3)[Man(a1-6)]Man
Procedure, shortened: as §1

[12] = biological target: Neu5Ac(a2-3)Gal(b1-3)[Fuc(a1-4)]GlcNAc(b1-3)Gal(b1-4)[Fuc(a1-3)]GlcNAc
Procedure, shortened: as §1

[13] = biological target: Neu5Ac(a2-3)[GalNAc(b1-4)]Gal(b1-4)Glc
Procedure, shortened: as §1

[14] = biological target: Neu5Ac(a2-3)[GalNAc(b1-4)]Gal(b1-4)GlcNAc
Procedure, shortened: as §1

Neu5Ac(a2-6)Gal(b1-4)Glc = biological target: Neu5Ac(a2-6)Gal(b1-4)Glc
Procedure, shortened: as §1

[15] = biological target: Neu5Gc(a2-3)Gal(b1-3)[Fuc(a1-4)]GlcNAc
Procedure, shortened: as §1

[16] = biological target: Fuc(a1-2)Gal6S(b1-4)GlcNAc
Procedure, shortened: as §1

[17] = biological target: Fuc(a1-2)[Gal(a1-3)]Gal(b1-4)Glc
Procedure, shortened: as §1

[18] = biological target: Fuc(a1-2)[GalNAc(a1-3)]Gal(b1-4)GlcNAc
Procedure, shortened: as §1

[19] = biological target: Fuc(a1-2)[GalNAc(a1-4)]Gal(b1-4)GlcNAc
Procedure, shortened: as §1

Fuc(a1-4)GlcNAc = biological target: Fuc(a1-4)GlcNAc
Procedure, shortened: as §1

Gal(a1-4)Gal(b1-4)Glc = biological target: Gal(a1-4)Gal(b1-4)Glc
Procedure, shortened: as §1

Gal(b1-3)Gal(b1-4)GlcNAc = biological target: Gal(b1-3)Gal(b1-4)GlcNAc
Procedure, shortened: as §1

[20] = biological target: Gal(b1-3)[Neu5Ac(a2-6)]GalNAc
Procedure, shortened: as §1

[21] = biological target: Gal(b1-4)GlcNAc(a1-6)Gal(b1-4)GlcNAc
Procedure, shortened: as §1

[22] = biological target: Gal(b1-4)GlcNAc(b1-3)Gal(b1-4)[Fuc(a1-3)]GlcNAc(b1-3)Gal(b1-4)[Fuc(a1-3)]GlcNAc
Procedure, shortened: as §1

[23] = biological target: Gal(b1-4)GlcNAc(b1-3)[Gal(b1-4)GlcNAc(b1-6)]Gal(b1-4)GlcNAc
Procedure, shortened: as §1

Gal3S6S(b1-4)GlcNAc6S = biological target: Gal3S6S(b1-4)GlcNAc6S
Procedure, shortened: as §1

[24] = biological target: GlcNAc(a1-3)Gal(b1-4)GlcNAc
Procedure, shortened: as §1

[25] = biological target: GlcNAc(a1-6)Gal(b1-4)GlcNAc
Procedure, shortened: as §1

[26] = biological target: Man(a1-2)Man(a1-3)[Man(a1-2)Man(a1-6)]Man(a1-6)[Man(a1-2)Man(a1-2)Man(a1-3)]Man
Procedure, shortened: as §1

[27] = biological target: Man(a1-3)[Man(a1-6)]Man(a1-6)[Man(a1-3)]Man(b1-4)GlcNAc(b1-4)GlcNAc
Procedure, shortened: as §1

[28] = biological target: Neu5Ac(a2-3)Gal(b1-3)GalNAc6S
Procedure, shortened: as §1

[29] = biological target: Neu5Ac(a2-3)Gal(b1-3)GlcNAc(b1-3)Gal(b1-3)GlcNAc
Procedure, shortened: as §1

[30] = biological target: Neu5Ac(a2-3)GalNAc(b1-4)GlcNAc
Procedure, shortened: as §1

Neu5Ac(a2-8)Neu5Ac = biological target: Neu5Ac(a2-8)Neu5Ac
Procedure, shortened: as §1

B1: SIGNR8 (Mus musculus) (protein)
chain: MAGEPEFHQSKNHEEEVTSGEQGFAEHDPEGLICSSKSLQGHLTQVPWLLLLLISLGLFLLMLATLVQVSRIRAYSQGQTQDQQGSSSLDKVAVPREQTHSGLEQIQQIQQQLTQFNASLAGLCRPCPWDWELFQGSCYLFSRTLGSWETSASSCEDLGAHLVIVNSVSEQRFMKYWNVRKNQRSWIGLSDHIHEGSWQWVDGSALKFSFWKEGEPNNDGDEDCVELFMDDWNDNKCTEQNFWVCEQPSAPCPHH
glycan array binding signal (z-score) (Fuc(a1-2)[Gal(a1-3)]Gal): 2.32 | glycan array binding signal (z-score) [1]: 3.32 | glycan array binding signal (z-score) [2]: -0.386 | glycan array binding signal (z-score) [3]: -0.385 | glycan array binding signal (z-score) [4]: -0.369 | glycan array binding signal (z-score) (Gal(a1-3)Gal): 2.62 | glycan array binding signal (z-score) (Gal(a1-3)Gal(b1-4)GlcNAc): 3.18 | glycan array binding signal (z-score) [5]: 4.59 | glycan array binding signal (z-score) (Gal(b1-3)Gal): 4.35 | glycan array binding signal (z-score) [6]: -0.329 | glycan array binding signal (z-score) [7]: -0.386 | glycan array binding signal (z-score) [8]: -0.394 | glycan array binding signal (z-score) [9]: 1.7 | glycan array binding signal (z-score) [10]: 2.18 | glycan array binding signal (z-score) (GalNAc(a1-3)Gal): -0.329 | glycan array binding signal (z-score) [11]: -0.398 | glycan array binding signal (z-score) (Man(a1-3)[Man(a1-6)]Man): -0.373 | glycan array binding signal (z-score) [12]: -0.393 | glycan array binding signal (z-score) [13]: -0.4 | glycan array binding signal (z-score) [14]: -0.4 | glycan array binding signal (z-score) (Neu5Ac(a2-6)Gal(b1-4)Glc): -0.394

B2: CREG (Mus musculus), O88668 (protein)
chain: MAARAPELARSLLAALLAPALVALLVSPASGRGGRDHGDWDVDRRLPPLPPREDGPRVARFVTHVSDWGSLATISTIKEVRGWPFADIISISDGPPGEGTGEPYMYLSPLQQAVSDLQENPEATLTMSLAQTVYCRNHGFDPQSPLCVHIMMSGTVTKVNKTEEDYARDSLFVRHPEMKHWPSSHNWFFAKLKISRIWVLDYFGGPKVVTPEEYFNVTLQ
glycan array binding signal (z-score) [15]: -0.132

B3: R410P1E11 (Tachypleus tridentatus), TAL2_TACTR (protein)
chain: MEKGTPPTHDSDNWMGRAKEIGNGGWDQFQFLFFDPNGYLYAVSNDKLYKASPPQSDTDNWIARATEIGSGGWSGFKFLFFHPNGYLYAVRGQRFYKALPPVSNQD
glycan array binding signal (z-score) [16]: -0.187 | glycan array binding signal (z-score) [17]: -0.282 | glycan array binding signal (z-score) [18]: 2.74 | glycan array binding signal (z-score) [2]: 1.41 | glycan array binding signal (z-score) [19]: 5.65 | glycan array binding signal (z-score) (Fuc(a1-4)GlcNAc): -0.369 | glycan array binding signal (z-score) (Gal(a1-4)Gal(b1-4)Glc): -0.323 | glycan array binding signal (z-score) (Gal(b1-3)Gal(b1-4)GlcNAc): -0.622 | glycan array binding signal (z-score) [6]: -0.397 | glycan array binding signal (z-score) [20]: -0.538 | glycan array binding signal (z-score) [21]: -0.52 | glycan array binding signal (z-score) [22]: -0.411 | glycan array binding signal (z-score) [23]: -0.144 | glycan array binding signal (z-score) (Gal3S6S(b1-4)GlcNAc6S): 0.451 | glycan array binding signal (z-score) (GalNAc(a1-3)Gal): 7.43 | glycan array binding signal (z-score) [24]: 3.25 | glycan array binding signal (z-score) [25]: 10.1 | glycan array binding signal (z-score) [26]: -0.751 | glycan array binding signal (z-score) (Man(a1-3)[Man(a1-6)]Man): -0.45 | glycan array binding signal (z-score) [27]: -0.483 | glycan array binding signal (z-score) [28]: -0.515 | glycan array binding signal (z-score) [29]: 0.008 | glycan array binding signal (z-score) [30]: 0.139 | glycan array binding signal (z-score) (Neu5Ac(a2-8)Neu5Ac): -0.039
